Source: the supplement of paper PMC10981050
Values joined by “and” are separate entries in the source; they are usually repeats but may differ in a detail not shown here. Equal entries are not always repeated. Structures can show the parent of a compound that is named as a salt.

What was measured:
Test in all cases: cell viability relative to vehicle control; higher = less cytotoxic
Conditions in all cases: 10 µM
[1] = system: K562
Procedure, shortened: (§1)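 After removal of identity-inconsistent compounds, the Selleck bioactive, kinase and epigenetic probe libraries were screened on CRISPR-edited mutant clones and isogenic wild-type clones of four leukaemia lines. Plates were 384-well, each well holding 2000 cells in 50 µL medium and receiving a single 10 µM acoustically dispensed dose. CellTiter-Glo luminescence was read 48 h later, after the supernatant was taken off. Genedata Screener was used to express viability as percent of the on-plate vehicle control.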

[2] = system: MARIMO
Procedure, shortened: as §1

[3] = system: MOLM14
Procedure, shortened: as §1

[4] = system: OCI-AML2
Procedure, shortened: as §1

| SMILES | cell viability ([1]; SRSF2 genotype: SRSF2 P95H/wt) | cell viability ([1]; SRSF2 genotype: SRSF2 wt/wt) | cell viability ([2]; SRSF2 genotype: SRSF2 P95H/wt) | cell viability ([2]; SRSF2 genotype: SRSF2 wt/wt) | cell viability ([3]; SRSF2 genotype: SRSF2 P95H/wt) | cell viability ([3]; SRSF2 genotype: SRSF2 wt/wt) | cell viability ([4]; SRSF2 genotype: P95H/wt) | cell viability ([4]; SRSF2 genotype: wt/wt) |
| --- | --- | --- | --- | --- | --- | --- | --- | --- |
| CC(=O)Nc1cccc2c1c(Sc1ccc(Cl)cc1)c(C)n2CC(=O)O | 108% and 110% | 100% | 108% | 112% | 105% | 106% | 101% | 108% |
| CC1=CC(=O)[C@@H]2C[C@H]1C2(C)C [(-)-Verbenone] | 105% and 102% | 96.3% | 92.5% | 98.8% | 90.8% | 95.7% | 87.2% | 96.3% |
| O=C(c1ccc(Cl)cc1Cl)n1nnc2ccccc21 | 54.8% and 62.1% | 70.3% | 48.4% | 46.2% | 59.3% | 49.6% | 37.9% | 29.3% |
| Oc1cc2c(cc1O)[C@@H]1c3ccc(O)c(O)c3OC[C@]1(O)C2 [Hematoxylin (Hydroxybrazilin)] | 97% and 94.6% | 94.1% | 95.7% | 98.5% | 99.8% | 99.7% | 101% | 98.4% |
| CCNC(=O)c1[nH]nc(-c2cc(Cl)c(O)cc2O)c1-c1ccc(OC)cc1 | 19.1% and 31.3% | 23.6% | 33.6% | 28.2% | 2.11% | 1.17% | 12.6% | 19.3% |
| COC(=O)Nc1nc2cc(C(=O)c3ccc(F)cc3)ccc2[nH]1 [Flubendazole (Flutelmium)] | 18.9% and 30.8% | 27.6% | 9.3% | 12% | 8.51% | 43.1% | 6.97% | 11% |
| Nc1ccn([C@H]2CC[C@@H](CO)O2)c(=O)n1 [Zalcitabine] | 111% and 103% | 111% | 107% | 112% | 105% | 107% | 58.7% | 83% |
| CCCCCCOC(=O)NC(=N)c1ccc(NCc2nc3cc(C(=O)N(CCC(=O)OCC)c4ccccn4)ccc3n2C)cc1 [BIBR-1048 (Dabigatran)] | 67% and 66.3% | 67.2% | 55.2% | 55% | 0.49% | 0.53% | 55% | 35.7% |
| C=C(C)[C@@H]1CC[C@]2(C(=O)O)CC[C@]3(C)[C@H](CC[C@@H]4[C@@]5(C)CC[C@H](O)[C@@](C)(CO)[C@@H]5CC[C@]43C)[C@@H]12 [23-Hydroxybetulinic acid] | 93.7% and 96.8% | 91.1% | 96.6% | 107% | 100% | 103% | 103% | 109% |
| C[C@]1(c2nc3c(C(N)=O)cccc3[nH]2)CCCN1 [ABT-888 (Veliparib)] | 93.1% and 93% | 89.4% | 91% | 96.5% | 82.4% | 79% | 70.2% | 83.5% |
| CNCC[C@@H](Oc1ccccc1C)c1ccccc1 [Atomoxetine HCl] | 111% and 112% | 108% | 100% | 94.9% | 101% | 106% | 115% | 94.6% |
| COc1c(C)cnc(Cn2cnc3c(Cl)nc(N)nc32)c1C | 21.6% and 31% | 29.2% | 32.7% | 25.9% | 2.67% | 2.88% | 18.4% | 22.2% |
| C[N+]1(C)CCCC1C(=O)[O-] (stereo not given) [Stachydrine] | 99.9% and 99.1% | 105% | 97.3% | 100% | 99.6% | 104% | 106% | 102% |
| CC1(C)CC[C@]2(C(=O)O[C@@H]3O[C@H](CO)[C@@H](O)[C@H](O)[C@H]3O)CC[C@]3(C)C(=CC[C@@H]4[C@@]5(C)CC[C@H](O[C@@H]6O[C@H](C(=O)O)[C@@H](O)[C@H](O)[C@H]6O[C@@H]6O[C@H](CO)[C@@H](O)[C@H](O)[C@H]6O)C(C)(C)[C@@H]5CC[C@]43C)[C@@H]2C1 [Ginsenoside Ro] | 101% and 95.6% | 95.9% | 102% | 110% | 100% | 98.5% | 97.8% | 109% |
| C=CC(=O)Nc1cccc(Oc2nc(Nc3ccc(N4CCN(C)CC4)cc3)nc3ccsc23)c1 | 16.7% and 14.4% | 49.6% | 31.2% | 43.4% | 0.27% | 0.47% | 0.27% | 0.68% |
| COc1ccc2c(O[C@@H]3C[C@H]4C(=O)N[C@]5(C(=O)NS(=O)(=O)C6CC6)C[C@H]5/C=C\CCCCN(C)C(=O)[C@@H]4C3)cc(-c3nc(C(C)C)cs3)nc2c1C | 70.6% and 60.2% | 62.9% | 61.6% | 75.3% | 79.1% | 71.6% | 55.2% | 58.8% |
| CC(C)C[C@H](NC(=O)[C@H](CCc1ccccc1)NC(=O)CN1CCOCC1)C(=O)N[C@@H](Cc1ccccc1)C(=O)N[C@@H](CC(C)C)C(=O)[C@@]1(C)CO1 [Carfilzomib (PR-171)] | 2.27% and 2.75% | 1.72% | 0.54% | 1.08% | 0.49% | 0.49% | 0.45% | 0.57% |
| O=C1C(c2[nH]c3ccc(S(=O)(=O)O)cc3c2O)=Nc2ccc(S(=O)(=O)O)cc21 [Indigo carmine] | 98.1% and 93.6% | 94.2% | 94.5% | 106% | 83.1% | 99.5% | 79.9% | 84% |
| CCOC(=O)C=P(c1ccccc1)(c1ccccc1)c1ccccc1 [Ethyl (triphenylphosphoranylidene) acetate] | 96.8% and 92.7% | 98.4% | 90% | 99.2% | 84.5% | 93% | 90.2% | 84.8% |
| CCCCCCCCC(=O)O [Nonanoic acid] | 98.3% and 102% | 102% | 108% | 106% | 98.4% | 102% | 107% | 97% |
